We go through 15 compounds from PMC5540273 (PLoS ONE, 2017).

The structures appear in SMILES notation.

Among the test systems are ERN1; FER; FES; FGFR1; FGFR2; FGFR3; FGFR4; FGR; FLT1.
What all share (conditions): concentration: 1 μM, replicates: in singlicate; n = 1
The test system of a further assay is T1, FAK.
T1 construct: gene PTK2
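Further: KINOMEscan kinase panel screen.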

Turning to `N#Cc1ccc(-c2cc(-c3c[nH]nc3-c3ccccn3)ccn2)cc1` [GW693028], the “%Inh” value in the assay on ERN1 is recorded as 0%; in the assay on FAK it was 0%; in the assay on FER it was 7%; with FES, 4%; in the assay with FGFR1, 0%; in the assay with FGFR2 it was 0%. The “%Inh” value in the assay on FGFR3 is given as 0%; in the assay on FGFR4, 12%; with FGR, 21%; with FLT1, 0%.
Turning to `NS(=O)(=O)c1cccc(-c2ccc3ncc(N4CCOCC4)nc3c2)c1` [GSK1535721], the “%Inh” value with ERN1 is 2%; with FAK, 0%; with FER it was 3%; in the assay with FES it was 6%; with FGFR1, 0%; in the assay on FGFR2, 0%. Besides, the “%Inh” value is reported as 22% in the assay with FGFR3, 15% in the assay with FGFR4, 27% in the assay with FGR and 13% in the assay with FLT1.
`Cc1ccc(C(=O)NCC(N)=O)cc1-n1c(C)cc(OCc2ccc(F)cc2F)c(Br)c1=O`: the “%Inh” value is 0% in the assay with ERN1; 7% with FAK; 6% in the assay with FER; 23% in the assay on FES; 51% in the assay with FGFR1; 32% in the assay with FGFR2. In addition, the “%Inh” value with FGFR3 turned out to be 21%; in the assay on FGFR4, 19%; in the assay on FGR it was 25%; with FLT1 it was 0%.
In the case of `O=C(NCCCN1CCOCC1)c1cccc(Nc2nccc(Nc3ccc(Oc4ccccc4)cc3)n2)c1` [GW663929], the “%Inh” value with ERN1 stood at 21%; in the assay with FAK, 0%; in the assay on FER it was 19%; with FES, 16%; with FGFR1 it was 0%; in the assay on FGFR2 it was 0%. Further, the “%Inh” value in the assay on FGFR3 is reported as 30%; with FGFR4, 54%; with FGR, 93.4%; in the assay on FLT1 it was 30%.
As to `CCCCCc1nc2c(N)ncnc2n1CCCCC` [SKF-97255], the “%Inh” value in the assay with ERN1 is recorded as 13%; in the assay with FAK it was 0%; with FER, 13%; in the assay on FES it was 0%; with FGFR1, 11%; in the assay on FGFR2, 0%. For the same compound, the “%Inh” value with FGFR3 turned out to be 0%; in the assay with FGFR4 it was 0%; with FGR, 7%; with FLT1, 0%.
Take `Fc1ccc(-c2ncn(CCCN3CCOCC3)c2-c2cccnc2)cc1` [SB-211743]: the “%Inh” value with ERN1 was found to be 18%; in the assay on FAK it was 0%; with FER, 21%; in the assay on FES, 0%; in the assay with FGFR1, 0%; with FGFR2, 0%. In addition, the “%Inh” value was 2% in the assay with FGFR3, 0% in the assay with FGFR4, 0% with FGR and 8% in the assay with FLT1.
Regarding `Cc1nnc(-c2ccc3occ(-c4ccc(C(C)O)cc4)c3c2)o1` (stereo not drawn), the “%Inh” value with ERN1 came out at 0%; in the assay on FAK it was 0%; in the assay with FER, 0%; in the assay with FES, 17%; in the assay with FGFR1 it was 0%; with FGFR2, 16%. Further, the “%Inh” value is recorded as 22% with FGFR3, 19% in the assay on FGFR4, 11% in the assay with FGR and 16% in the assay with FLT1.
For `Cc1cccc(-c2nc(-c3ccc(S(C)(=O)=O)cc3)sc2-c2ccncc2)c1`, the “%Inh” value in the assay with ERN1 is 0%; in the assay on FAK it was 4%; in the assay on FER it was 14%; in the assay on FES, 37%; in the assay on FGFR1 it was 26%; in the assay with FGFR2, 1%. The “%Inh” value amounted to 0% with FGFR3, 0% in the assay on FGFR4, 45% with FGR and 0% in the assay with FLT1.
For `O=C(NCCNc1ccnc(Nc2ccc(F)cc2)n1)c1cc2ccccc2s1` [GSK1379874], the “%Inh” value with ERN1 stood at 54%; in the assay on FAK it was 0%; in the assay with FER, 16%; in the assay with FES it was 0%; in the assay with FGFR1, 0%; in the assay with FGFR2, 62%. Also, the “%Inh” value in the assay with FGFR3 worked out at 6%; in the assay on FGFR4, 0%; with FGR, 15%; in the assay on FLT1, 19%.
For the compound `COc1ccc(S(=O)(=O)NC2CCN(c3cc(C)nc(Nc4cccc(C#N)c4)n3)CC2)cc1.O=C(O)C(F)(F)F` [GSK1653539], the “%Inh” value with ERN1 came out at 4%; in the assay with FAK it was 0%; in the assay on FER, 23%; in the assay with FES, 12%; with FGFR1, 0%; in the assay with FGFR2 it was 0%. For the same compound, the “%Inh” value in the assay with FGFR3 is reported as 21%; with FGFR4, 0%; in the assay on FGR it was 33%; with FLT1 it was 12%.
With `Cl.Nc1ncnc2occ(-c3ccc(NC(=O)Nc4cc(C(F)(F)F)ccc4F)cc3)c12` [SB-707548], the “%Inh” value is on record as 25% in the assay with ERN1; 93.7% in the assay on FAK; 31% in the assay on FER; 6% in the assay with FES; 74% in the assay with FGFR1; 77% with FGFR2. In addition, the “%Inh” value in the assay on FGFR3 is reported as 63%; with FGFR4, 71%; in the assay with FGR it was 41%; with FLT1, 99.5%.
On to `O=C(c1ccc(-c2cc(-c3c[nH]nc3-c3ccccn3)ccn2)cc1)N1CCOCC1` [GW812171], for which the “%Inh” value with ERN1 was 54%; in the assay on FAK, 0%; in the assay on FER, 0%; in the assay with FES it was 0%; in the assay on FGFR1 it was 4%; in the assay on FGFR2, 0%. The “%Inh” value in the assay with FGFR3, with FGFR4, in the assay with FGR and in the assay with FLT1 was 0% throughout.
With `CNc1ncnc2[nH]ncc12` [SKF-18355], the “%Inh” value with ERN1 is recorded as 33%; with FAK it was 0%; in the assay with FER, 30%; in the assay on FES, 0%; in the assay on FGFR1, 0%; with FGFR2, 0%. The “%Inh” value is on record as 5% in the assay on FGFR3, 0% in the assay with FGFR4, 0% in the assay with FGR and 0% with FLT1.
With `CN(C1=C(c2ccccc2)C(=O)NC1=O)c1ccccc1` [SB-334860], the “%Inh” value came out at 20% in the assay on ERN1; 0% in the assay with FAK; 19% in the assay with FER; 0% with FES; 0% with FGFR1; 0% with FGFR2. For the same compound, the “%Inh” value in the assay with FGFR3 amounted to 24%; in the assay with FGFR4, 18%; with FGR, 17%; in the assay with FLT1 it was 0%.
Consider `COc1ccc(CNC(=O)NC2CCN(c3ccnc(Nc4ccc(OC)cc4)n3)C2)cc1` (stereo not drawn) [GSK1379727], for which the “%Inh” value was determined as 0% in the assay with ERN1; 0% in the assay on FAK; 8% in the assay on FER; 1% in the assay on FES; 0% with FGFR1; 7% in the assay with FGFR2. Moreover, the “%Inh” value was found to be 18% with FGFR3, 0% in the assay with FGFR4, 26% with FGR and 5% in the assay on FLT1.
